USP8 block – inhibitors of human USP8 deubiquitinase; Ubiquitin carboxyl-terminal hydrolase 8 (Homo sapiens), P40818; inhibition, % at 20 µM; actives 4.2% (n = 47,000); purified USP8, Ub-rhodamine cleavage fluorescence, 30 min
USP30 block – inhibitors of human USP30 deubiquitinase; Ubiquitin carboxyl-terminal hydrolase 30 (Homo sapiens), Q70CQ3; AID 1645860, 2021; purified USP30, Ub-rhodamine cleavage fluorescence; actives 5.3% (n = 47,000); inhibition, % at 25 µM
UCHL1 inh – inhibitors of human UCHL1 deubiquitinase. Ubiquitin carboxyl-terminal hydrolase isozyme L1 (Homo sapiens), P09936. purified UCHL1, Ub-rhodamine cleavage fluorescence. inhibition, % at 20 µM. actives 0.2% (n = 47,000). AID 1645859, 2021
USP10 block – inhibitors of human USP10 deubiquitinase; inhibition, % at 20 µM; purified USP10, Ub-rhodamine fluorescence, 60 min; actives 1.1% (n = 47,000); Ubiquitin carboxyl-terminal hydrolase 10 (Homo sapiens), Q14694
USP17 block – inhibitors of human USP17 deubiquitinase. purified USP17, Ub-rhodamine cleavage fluorescence, 3 h. inhibition, % at 50 µM. actives 6.5% (n = 47,000). AID 1645855, 2021
USP7 block – inhibitors of human USP7 deubiquitinase; purified USP7, Ub-rhodamine cleavage fluorescence; inhibition, % at 20 µM; actives 0.3% (n = 47,000); AID 1645854, 2021
Target sequence (Q93009 whole entry, looked up): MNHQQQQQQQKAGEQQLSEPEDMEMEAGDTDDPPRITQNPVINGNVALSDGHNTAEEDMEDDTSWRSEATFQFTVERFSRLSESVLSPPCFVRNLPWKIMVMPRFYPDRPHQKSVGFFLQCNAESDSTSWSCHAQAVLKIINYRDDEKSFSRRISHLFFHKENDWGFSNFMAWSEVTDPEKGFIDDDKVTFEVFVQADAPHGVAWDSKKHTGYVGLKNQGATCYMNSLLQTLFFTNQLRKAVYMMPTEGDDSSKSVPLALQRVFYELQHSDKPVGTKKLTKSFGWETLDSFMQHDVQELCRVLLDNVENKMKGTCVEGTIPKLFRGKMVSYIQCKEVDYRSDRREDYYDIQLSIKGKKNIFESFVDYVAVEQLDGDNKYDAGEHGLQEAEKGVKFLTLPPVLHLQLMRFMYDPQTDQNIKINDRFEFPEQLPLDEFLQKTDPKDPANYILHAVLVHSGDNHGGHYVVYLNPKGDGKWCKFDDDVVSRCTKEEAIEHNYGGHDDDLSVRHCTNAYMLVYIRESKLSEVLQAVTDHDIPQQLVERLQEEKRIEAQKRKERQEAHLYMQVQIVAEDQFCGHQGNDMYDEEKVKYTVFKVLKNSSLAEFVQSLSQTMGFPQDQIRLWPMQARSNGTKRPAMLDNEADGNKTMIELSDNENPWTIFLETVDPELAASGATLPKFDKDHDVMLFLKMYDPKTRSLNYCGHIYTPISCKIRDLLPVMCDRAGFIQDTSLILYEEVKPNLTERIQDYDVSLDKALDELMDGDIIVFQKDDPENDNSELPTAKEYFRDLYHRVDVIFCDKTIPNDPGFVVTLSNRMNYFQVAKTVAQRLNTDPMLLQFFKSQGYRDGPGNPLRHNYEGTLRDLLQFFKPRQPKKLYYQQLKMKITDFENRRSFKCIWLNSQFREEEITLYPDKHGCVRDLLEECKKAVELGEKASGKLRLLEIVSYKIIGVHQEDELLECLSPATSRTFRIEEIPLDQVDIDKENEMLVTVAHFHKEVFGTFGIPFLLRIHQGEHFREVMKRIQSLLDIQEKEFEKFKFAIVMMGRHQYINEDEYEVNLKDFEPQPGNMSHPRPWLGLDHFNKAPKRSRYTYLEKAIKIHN
The depositor's hits bear a star; i = inactive; . = no result shown. Only some compounds are listed: those with a hit (about 13% of all), similar ones and a draw of the others. Cut-off read from the data, not from the text of the source: active = inhibition above about 30%; inactive = the rest.

SMILES	USP8 block	USP30 block	UCHL1 inh	USP10 block	USP17 block	USP7 block
CCOC(=O)CSc1nnc(-c2cnn(-c3ccccc3)c2N)o1	10.1	20.8	0.1	0.5	57.6*	0.3
O=c1[nH]c(C2CCN(S(=O)(=O)c3ccc(S(=O)(=O)NC4CC4)cc3)CC2)nc2c1nnn2Cc1ccc(F)cc1	-0.7	42.0*	1.7	21.2	.	-10.2
COc1ccc(-n2ccc(=O)c(-c3nc(-c4ccccc4F)no3)n2)cc1OC	45.1*	-283.6	1.6	-5.8	0.1	4.2
CCCCNc1ccccc1C(=O)OCc1nnc(-c2cc(-c3ccc(OC)c(OC)c3)nc3ccccc23)o1	72.1*	-37.3	0.0	-4.1	8.8	1.7
CCCCCCCCCCCCCCCc1cc(O)cc(O)c1	5.5	1.8	5.3	30.2*	30.0*	-13.0
CC(=O)O[C@@H](C/C=C(\C)C(=O)O)[C@@H](C)[C@H]1C[C@H](OC(C)=O)[C@@]2(C)C3=CC[C@H]4C(C)(C)[C@H](O)CC[C@]4(C)C3=CC[C@]12C	13.5	62.3*	2.9	52.0*	55.8*	14.3
CCN1CCC2(CN(S(C)(=O)=O)CC23CCN(C(=O)NCc2ccccc2)CC3)C1=O (configuration not stated)	-21.7	26.9	2.5	-0.1	-6.5	2.4
Cc1snc(SCc2nc(COc3ccc(Cl)cc3Cl)n[nH]2)c1C#N	-11.7	40.5*	6.6	18.5	14.8	-35.2
O=C(C1CCCCC1)N1C[C@@H]2CCN(c3ncccn3)C[C@@H]2C1	-84.2	-276.4	-21.4	-6.6	-102.3	-30.0
Cc1noc(-c2cccc(=O)n2CC(=O)Nc2cccc(Cl)c2)n1	9.8	4.4	1.2	0.0	2.4	-12.1
CCCNC(=O)c1nnn(-c2ccccc2)c1-c1ccncc1	-0.5	0.6	-1.4	-0.3	-8.9	-2.3
Cc1ccc(NC(=O)CC2C(=O)N(Cc3cccnc3)c3nc4ccccc4n32)cc1 (configuration not stated)	-0.4	-2.8	1.9	0.4	-10.4	-10.0
COc1cccc(-c2cc(CC(=O)NCc3c(F)cccc3F)no2)c1	28.1	27.5	0.4	-0.6	44.8*	6.7
CCOC(=O)N1CCN(S(=O)(=O)c2ccc(C(=O)Nc3ccccc3Oc3ccccc3)cc2)CC1	2.0	21.1	-0.6	5.8	1.7	-0.7
COc1ccc(C(=O)/C=C\c2cn(CCC(=O)O)nc2-c2ccc(OC)c(OC)c2)cc1	0.0	13.6	-2.4	4.1	-3.6	3.4
Cc1c(C)n(C)c2ccc(C(=O)NC3CCN(Cc4ccccc4)CC3)cc12	-50.3	-33.2	0.4	-5.4	0.0	0.0
Cc1ccc(-c2nc(Cn3cnc4ccccc4c3=O)cs2)cc1	37.0*	57.9*	0.6	14.7	37.3*	9.3
COc1ccccc1-c1nnc(SCC(=O)c2ccc3c(c2)NC(=O)CO3)n1Cc1ccco1	-8.8	-16.4	-3.0	-0.3	37.0*	-7.3
Cc1ccc2nc(-c3cccc(-c4nc5ccc(C)cc5[nH]4)n3)[nH]c2c1	55.3*	-27.0	-3.1	-11.5	53.9*	4.7
Fc1ccc(N/C=C/c2ncc(C(F)(F)F)cc2Cl)cc1	71.8*	-79.5	-4.4	-10.6	20.1	-1.9
O=C1CN(C(=O)c2ccc(N3CCC(Cc4ccccc4)CC3)nn2)CCN1	-1.2	3.0	-0.3	-4.1	-27.4	-3.7
Cc1nc(-c2noc(-c3cccc(F)c3)n2)cn1CC(=O)Nc1ccccc1	38.2*	-4.2	17.6	62.3*	-16.6	-33.5
Cc1ccc(-c2ncc(C(=O)Nc3ccccc3Cl)c(-c3ccncc3)n2)cc1	31.3*	-431.1	-25.4	-10.4	-26.1	-52.7
Cc1c(C(=O)Nc2ccc3c(c2)N(C)C(=O)CO3)oc2ccc(F)cc12	15.5	-9.6	2.6	1.4	1.2	5.8
O=C(Nc1ccc(Cl)cc1)C1C2C=CC3(O2)C1C(=O)N(C1CC1)C3C(=O)NC1CCCCC1 (configuration not stated)	13.9	3.8	-0.6	0.0	36.3*	-6.0
SMILES	USP8 block	USP30 block	UCHL1 inh	USP10 block	USP17 block	USP7 block
O=C(COc1ccc(S(=O)(=O)N2CCOCC2)cc1)N1CCC(Cc2ccccc2)CC1	-31.6	20.8	6.2	2.0	3.5	8.2
COc1cc(OC)c(NC(=O)Cn2c(=O)n(-c3ccc(CC(=O)NCC4CCCO4)cc3)c(=O)c3ccccc32)cc1Cl (configuration not stated)	0.0	.	4.1	-0.1	4.4	4.2
CCCc1nc2sc3c(NCc4ccco4)ncnc3c2c2c1CCC2	21.9	-21.1	-3.1	-1.6	-13.2	-3.1
COc1cccc(CNC(=O)c2ccc(Cn3cncn3)cc2)c1	4.6	28.8	0.7	1.8	8.5	2.2
CC(=O)Nc1ccc(SCC(=O)Nc2cc(-c3cc(C)c(C)cc3C)nn2-c2ccccc2)cc1	-14.8	-43.5	-4.5	-5.8	19.2	6.2
Cc1ccnc(Nc2nc(C)c(C(=O)NC3CCCC3)s2)c1	23.9	-10.4	2.8	-1.4	31.3*	4.0
CC(C)=CCC/C(C)=C/CCC(C)(O)C1Cc2c(c3ccccc3[n+]([O-])c2C)O1 (configuration not stated)	11.5	30.3*	12.3	10.7	18.9	-9.7
Fc1ccccc1Cc1nnc(C2(c3ccccc3)CCOCC2)o1	19.7	22.4	3.9	1.3	18.9	-22.1
Cn1nc(C(=O)NCc2ccc3c(c2)OCO3)c2c1-c1ccsc1CC2	29.8	28.9	3.4	8.2	17.5	7.2
COc1cccc(N2CC(NC(=O)Nc3ccc(F)c(F)c3)CC2=O)c1 (configuration not stated)	0.0	-3.2	-2.9	3.6	.	-19.6
COc1ccc(COC(=O)NC2CCN(S(=O)(=O)c3ccc(OC)cc3)CC2)cc1	-12.1	-61.7	1.8	-4.0	-41.4	6.9
CCCn1ncc(CN2CCC(C(=O)Nc3ccccc3-c3cccc(OC)c3)CC2)c1C	11.4	16.5	2.5	-7.2	3.2	-8.9
CN(C)CCc1cc2c(c3c1ccc1ccccc13)OCO2	7.9	31.3*	1.9	-2.0	16.6	-26.5
Fc1ccc(-c2nn3c(-c4ccc5c(c4)OCO5)nnc3s2)cc1	64.3*	18.1	0.3	-0.1	17.4	4.2
COc1cccc(C2CC(=O)Nc3n[nH]c(C)c32)c1OCc1ccccc1C (configuration not stated)	-1.6	33.5*	2.4	5.7	5.4	-2.9
CCN1CCN(CC(=O)n2c(C)c(C)c3ccccc32)CC1	4.2	16.9	1.8	0.8	8.0	3.8
COCCCNc1nc2nonc2nc1N1CCN(C2C3CC4CC(C3)CC2C4)CC1 (configuration not stated)	-5.1	-15.9	2.2	1.7	-9.0	2.4
CCC(=O)Nc1nc2cc(NC(=O)Nc3cccc(C)c3)ccc2s1	29.1	38.1*	0.2	23.2	12.9	17.2
COc1ccccc1OCc1ccc(C(=O)Nc2ccc(F)cc2C)cc1	-0.2	12.6	0.1	7.4	52.6*	6.3
